The values that follow come from PubChem BioAssay (NCATS).

Records with an inconclusive call do not appear. The source made the active and inactive calls. Calls come from the whole dose curve; as a rule, active = well fitted curve in the direction sought with a large enough effect; inconclusive = small, poorly fitted or top-dose-only effect, or another doubt; inactive = no such curve, though single readings can be large; an effect the other way counts as inactive or inconclusive.

The nature of test [1]: qHTS of pediatric cancer cell lines to identify multiple opportunities for drug repurposing: Primary screen for TC32 cells (AID 1347089). Note: nearly all actives have a fitted effect of over 60% in size. Put shortly:
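Measured quantity: luminescence from CellTiter-Glo, reflecting metabolically active TC32 cells following 48 h of compound. Curves came straight from multi-point titrations, with 8 or 11 points in primary and 11 in confirmatory screening.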
For orientation: qHTS replaces the single test concentration by a dilution series.

A short description of test [2]: qHTS of pediatric cancer cell lines to identify multiple opportunities for drug repurposing: Primary screen for SJ-GBM2 cells (AID 1347091). The essentials:
(§1)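 Cell viability, CellTiter-Glo luminescence; 500-1,000 cells/well, 8- or 11-point titration, 48 h compound exposure at 37 degrees C, 5% CO2. Controls: DMSO neutral, bortezomib 2.3 µM final as positive.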

Test [3] is described as follows: qHTS of pediatric cancer cell lines to identify multiple opportunities for drug repurposing: Primary screen for A673 cells (AID 1347092). Note: nearly all actives have a fitted effect of over 45% in size. Put shortly: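 Cells are plated, rested 5 h, dosed by pintool, incubated 48 h, then lysed with CellTiter-Glo and read by luminescence. DMSO is the neutral control; bortezomib at 2.3 uM final is the positive control.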
A short description of test [4]: qHTS of pediatric cancer cell lines to identify multiple opportunities for drug repurposing: Primary screen for SK-N-MC cells (AID 1347093). The essentials:
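Metabolically active cells were quantified by ATP-dependent luminescence (CellTiter-Glo, 15 min at room temperature) following 48 h treatment. Cells had been plated at 500-1,000 per well and settled for 5 h beforehand.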

Test [5] in a line: qHTS of pediatric cancer cell lines to identify multiple opportunities for drug repurposing: Primary screen for BT-37 cells (AID 1347094). Put shortly: (§2)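 Quantitative HTS format: each compound titrated (MIPE 11 points from 0.78 nM, NPC 8 points from 0.59 nM) onto cells plated 5 hours earlier. After 48 h at 37 degrees C, CellTiter-Glo luminescence was recorded.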
Test [6] can be described thus: qHTS of pediatric cancer cell lines to identify multiple opportunities for drug repurposing: Primary screen for NB-EBc1 cells (AID 1347095). Put shortly:
as §2

Test [7] can be described thus: qHTS of pediatric cancer cell lines to identify multiple opportunities for drug repurposing: Primary screen for U-2 OS cells (AID 1347096). Note: nearly all actives have a fitted effect of over 50% in size. Put shortly:
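Cells (500-1,000/well) rested 5 h, then received compounds for 48 h; metabolically active cells were measured by CellTiter-Glo luminescence. Final concentrations spanned up to 46 µM (MIPE, 11-point) or 0.59 nM-46 µM (NPC, 8-point) in primary screens, 11-point in follow-ups.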

The nature of test [8]: qHTS of pediatric cancer cell lines to identify multiple opportunities for drug repurposing: Primary screen for DAOY cells (AID 1347090). Note: nearly all actives have a fitted effect of over 55% in size. The essentials:
as §1
Potency is the fitted concentration of half-maximal effect.

As for `Nc1ccc(C(=O)c2cc3c(ccc4ccccc43)[nH]2)cc1`, the Potency was 7.39 µM (active) in test [1]; 2.35 µM (active) in test [2]; 2.96 µM (active) in test [3]; 2.09 µM (active) in test [4]; 7.69 µM (active) in test [5]; 1.66 µM (active) in test [6]. For the same molecule, the Potency entry in test [7] is “inactive”.
For the molecule `CC(C)C[C@H](NC(=O)CNC(=O)c1cc(Cl)ccc1Cl)B(O)O`, the Potency in test [1] is 2.94 µM (active); in test [8] it was 0.235 µM (active); in test [3] it was 1.48 µM (active); in test [6], 0.526 µM (active); in test [7], 0.743 µM (active).
`CN1CCN(c2cc(C(=O)Nc3ccc4c(c3)-c3c(c(C(N)=O)nn3-c3ccc(F)cc3)CC4)c(Cl)cn2)CC1`: the Potency entry in test [1] was “inactive”. In addition, the Potency was 11.8 µM (active) in test [8], 2.35 µM (active) in test [3] and 23.5 µM (active) in test [7].
In the case of `COc1cc(C(=O)NS(=O)(=O)c2ccccc2C)ccc1Cc1cn(C)c2ccc(NC(=O)OC3CCCC3)cc12`, the Potency entry in test [1] and in test [6] was “inactive” throughout. The results for the Potency in test [8] and in test [4] were 29.6 µM (active) and 8.33 µM (active), respectively.
As to `CCOC(=O)C1=C(C)NC2=C(C(=O)CC(C)(C)C2)C1c1ccc(-c2ccccc2)cc1` (stereo unspecified), in test [1], the Potency entry was “inactive”. For the same molecule, the Potency in test [2] was 4.69 µM (active); in test [3] it was 3.72 µM (active); in test [5], 3.85 µM (active); in test [6], 5.9 µM (active).
Regarding `Cc1ccc(S(=O)(=O)Nc2cc(Cl)ccc2C(=O)Nc2nc(-c3ccccc3)cs2)cc1`, the Potency entry in test [1] and in test [7] was “inactive” throughout. Moreover, the Potency is 11.8 µM (active) in test [8], 7.43 µM (active) in test [4] and 7.43 µM (active) in test [6].
`COc1cc2ncnc(Nc3ccc(F)c(Cl)c3)c2cc1NC(=O)C=CCN1CCCCC1`: in test [1], the Potency result was “inactive”. The Potency in test [2] is 8.33 µM (active); in test [3] it was 18.7 µM (active); in test [5], 24.3 µM (active); in test [6] it was 26.4 µM (active).
`COc1cc(C(C)C)c2c(c1)S(=O)(=O)N(COc1cc(=O)n3cccc(OCCN4CCCCC4)c3n1)C2=O`: the Potency entry in test [1] and in test [7] was “inactive” throughout. The Potency is 26.4 µM (active) in test [2], 7.43 µM (active) in test [3] and 3.72 µM (active) in test [4].
For `CC(C)c1nn(-c2c(Cl)cccc2Cl)c2nc(Cc3ccc(OCCO)cc3)[nH]c(=O)c12`, the Potency in test [1] was 0.131 µM (active); in test [8], 0.0743 µM (active); in test [5], 0.0968 µM (active); in test [6], 0.0935 µM (active). Moreover, the Potency result in test [7] is “inactive”.
As to `Cn1cc(-c2[nH]c3cc(NC(=O)[C@H](N)C4CCCCC4)cc4c3c2C=NNC4=O)cn1`, the Potency was 2.62 µM (active) in test [1]; 0.59 µM (active) in test [2]; 5.9 µM (active) in test [3]; 0.59 µM (active) in test [6]; 11.8 µM (active) in test [7].
On to `CC1(C)O[C@@H]2C[C@@H]3[C@H]4C[C@@H](F)C5=CC(=O)C=C[C@]5(C)[C@@]4(F)[C@@H](O)C[C@]3(C)[C@]2(C(=O)CO)O1`, for which the Potency entry in test [1], in test [5], in test [6] and in test [7] was “inactive” throughout. Besides, in test [4], the Potency was 9.35 µM (active).
Take `CS(=O)(=O)N1CCN(Cc2cc3nc(-c4cccc5[nH]ncc45)nc(N4CCOCC4)c3s2)CC1`: the Potency in test [1] was 0.829 µM (active); in test [3] it was 4.69 µM (active); in test [4], 0.0418 µM (active); in test [5], 6.85 µM (active); in test [6], 0.833 µM (active).
On to `C[C@]12CC[C@H](O)CC1=CCC1C2CC[C@]2(C)C(n3cnc4ccccc43)=CCC12` (stereo partly specified), for which the Potency result in test [1] and in test [7] was “inactive” in each case. In addition, in test [3], the Potency is 14.8 µM (active).
For `O=C(Nc1cc(C(F)(F)F)cc(C(F)(F)F)c1)c1cc(Cl)ccc1O`, the Potency in test [8] is 0.59 µM (active); in test [2] it was 0.235 µM (active); in test [3], 4.69 µM (active); in test [4], 0.469 µM (active); in test [5] it was 0.968 µM (active); in test [6] it was 0.296 µM (active). Besides, the Potency in test [7] is 4.69 µM (active).
Regarding `C[C@H]1C[C@@H]2[C@@H]([C@@H](O)C[C@@]3(C)[C@H]2CC[C@]3(O)C(=O)CO)[C@@]2(C)C=CC(=O)C=C12`, the Potency entry in test [1], in test [2], in test [3], in test [6] and in test [7] was “inactive” each time.
On to `Cc1nc2ccc(CN(C)c3ccc(C(=O)N[C@@H](CCC(=O)O)C(=O)O)s3)cc2c(=O)[nH]1`, for which the Potency in test [1] is 0.131 µM (active); in test [4], 0.0105 µM (active); in test [6], 0.0422 µM (active). The Potency entry in test [7] was “inactive”.
On to `Nc1nccc(Oc2ccc(NC(=O)c3c[nH]cc(-c4ccc(F)cc4)c3=O)cc2F)c1Cl`, for which the Potency was 14.8 µM (active) in test [8]; 0.132 µM (active) in test [2]; 5.9 µM (active) in test [3]; 2.35 µM (active) in test [4]; 2.17 µM (active) in test [5]; 1.05 µM (active) in test [6]. In addition, the Potency entry in test [7] is “inactive”.
For `Cn1cncc1[C@@](N)(c1ccc(Cl)cc1)c1ccc2c(c1)c(-c1cccc(Cl)c1)cc(=O)n2C`, the Potency is 14.8 µM (active) in test [8]; 20.9 µM (active) in test [2]; 23.5 µM (active) in test [3]; 1.66 µM (active) in test [4]; 21.7 µM (active) in test [5]; 11.8 µM (active) in test [6]. In addition, the Potency in test [7] was 18.7 µM (active).
For the molecule `O=C(Nc1cn[nH]c1-c1nc2ccc(CN3CCOCC3)cc2[nH]1)NC1CC1`, the Potency is 3.72 µM (active) in test [8]; 0.59 µM (active) in test [2]; 1.48 µM (active) in test [3]; 0.059 µM (active) in test [4]; 12.2 µM (active) in test [5]; 1.48 µM (active) in test [6]. In test [7], the Potency was 4.69 µM (active).
As to `c1ccc2c(CCNc3ccc(Nc4ccncc4)cc3)c[nH]c2c1`, the Potency in test [1] is 20.8 µM (active); in test [2], 5.9 µM (active); in test [5], 4.32 µM (active); in test [6], 2.35 µM (active). Further, the Potency entry in test [7] is “inactive”.
As to `CC(C)(C)NC(=O)[C@H]1CN(Cc2cccnc2)CCN1C[C@@H](O)C[C@@H](Cc1ccccc1)C(=O)N[C@H]1c2ccccc2C[C@H]1O`, the Potency entry in test [1] and in test [7] was “inactive” each time. Also, the Potency in test [3] is 0.743 µM (active); in test [4] it was 0.118 µM (active).
As to `COc1cc2nccc(Oc3ccc(NC(=O)C4(C(=O)Nc5ccc(F)cc5)CC4)cc3)c2cc1OC`, the Potency in test [8] is 14.8 µM (active); in test [2] it was 0.0235 µM (active); in test [3] it was 1.48 µM (active); in test [4] it was 1.66 µM (active); in test [5], 1.72 µM (active); in test [6], 0.743 µM (active).
Turning to `Cn1c2ccccc2c2c3c(c4c5ccccc5n(CCC#N)c4c21)CNC3=O`, the Potency in test [8] is 5.9 µM (active); in test [2] it was 0.59 µM (active); in test [3], 0.935 µM (active); in test [4], 0.148 µM (active); in test [6], 0.418 µM (active).
With `Cc1cc(Nc2cc(N3CCN(C)CC3)nc(Sc3ccc(NC(=O)C4CC4)cc3)n2)n[nH]1`, the Potency was 0.93 µM (active) in test [1], 11.8 µM (active) in test [3], 0.418 µM (active) in test [4] and 0.935 µM (active) in test [6]. The Potency entry in test [5] and in test [7] was “inactive” each time.
